Sampled rows, rich in hits. Any-hit rate of the full collection: about 2.3%.
Tau FP inhib: inhibitors of human tau fibril formation | actives 0.39% (n = 280,000) | Potency, µM (titrated, usually from 57.7 µM), inactives show at the highest dose activity, negative = inhibition, usual class: inhibitors | K18 P301L tau heparin fibrillization, Alexa594 FP, 6 h; further: potency means the concentration at half of the fitted maximal effect; nearly all actives have a fitted effect of over 55% in size
Target sequence (P10636 561-689 P618L limits assumed): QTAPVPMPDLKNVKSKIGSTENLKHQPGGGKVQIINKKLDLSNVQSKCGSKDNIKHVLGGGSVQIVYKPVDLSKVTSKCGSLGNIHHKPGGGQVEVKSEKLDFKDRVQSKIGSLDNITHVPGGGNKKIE
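Read-out: fluorescence polarization of Alexa 594-labeled tau (0.24 uM), 555 nm excitation, 632 nm emission. Mixtures held 15 uM unlabeled K18 P301L, compound and 20 uM heparin, pH 7 acetate buffer, incubated 6 hr at 37 C.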
USP1-UAF1 inh: inhibitors of human USP1/UAF1 deubiquitinase | O94782 | recombinant USP1/UAF1, Ub-Rhodamine cleavage fluorescence | Potency, µM (doses to about 57.1 µM), for inactives: top-dose activity change, negative = inhibition, usual class: inhibitors | actives 0.23% (n = 390,000) | AID 743255; further: potency means the concentration at half of the fitted maximal effect; nearly all actives have a fitted effect of over 60% in size
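1 nM enzyme complex + cpd, 15 min RT; start with Ub-Rho 150nM final; kinetic fluorescence ex 480/em 540, 6 reads q60 s. Buffer 50mM HEPES pH 7.8, 0.5mM EDTA, 0.1 mg/ml BSA, 1mM TCEP, 0.01% Tween-20.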
Tau ThT inhib: inhibitors of human tau fibril formation, thioflavin T binding | P10636 | Potency, µM (top dose mostly 57.4 µM), inactives show at the highest dose activity, negative = inhibition, actives largely listed as inhibitors | AID 1460 | recombinant tau K18 P301L, heparin-induced fibrillization, ThT fluorescence | actives 2.1% (n = 270,000); further: potency means the concentration at half of the fitted maximal effect; nearly all actives have a fitted effect of over 55% in size
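Using a mix of unlabeled (15 uM) and Alexa 594-labeled (0.24 uM) tau K18 P301L, heparin-triggered fibrillization over 6 hr at 37 C was scored by ThT fluorescence.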
Tau fluor cs: counter-screen for tau fibril formation inhibitors. tau K18 P301L (four-repeat tau fragment) Alexa594 fluorescence, heparin fibrillization. actives 0.93% (n = 280,000). Potency, µM (top dose mostly 57.7 µM), inactives show at the top dose activity change, negative = decrease. AID 1463; further: potency means the concentration at half of the fitted maximal effect; nearly all actives have a fitted effect of over 55% in size
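Human K18 P301L tau (15 uM unlabeled plus 0.24 uM Alexa 594-labeled, final) in 100 mM sodium acetate pH 7 was mixed with compound and 20 uM heparin and incubated 6 hr at 37 C.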
FBPA coupling cs: counter-screen for Giardia aldolase inhibitors: coupling enzyme system; AID 2472; actives 0.67% (n = 290,000); coupling enzyme system counterscreen, AmpLite Red fluorescence; activity change, negative = inhibition, % at 58.2 µM, hits read low; in the data active means activity change below about -30%
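Counterscreen lacking aldolase: glyceraldehyde-3-phosphate coupling-enzyme reagent preincubated 10 min at RT with compound (at 57.5 uM final), then substrate/coupling system with AmpLite Red added; fluorescence read at 525/598 nm after 20 min RT.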
The depositor's hits bear a star; ? = inconclusive; nt = no result shown; [ ] = another dose, or the depositor's remark. Unless noted, the call rests on the fitted dose curve; in most records, active means well fitted curve in the direction sought with a large enough effect; inconclusive means small, poorly fitted or top-dose-only effect, or another doubt; inactive means no such curve, though single readings can be large; an effect the other way counts as inactive or inconclusive. On the % scale 0 is the no-effect control and ±100 the full control effect.

SMILES	Tau FP inhib	USP1-UAF1 inh	Tau ThT inhib	Tau fluor cs	FBPA coupling cs
COc1ccc2c(c1)O[C@H](c1ccc3c(c1)OCO3)[C@@H](OC(=O)NCCc1ccc(OC)c(OC)c1)C2=O	-10%	nt	-7%	-7%	4
COCCn1c(=O)c(C)nc2cnc(Nc3ccccc3)nc21	nt	nt	nt	nt	1
COc1ccc(NC(=O)N2c3ccccc3C(C)=CC2(C)C)cc1	6%	-1%	?	-10%	0
CCOc1ccc(OCC)c(NC(=O)c2ccc(-c3ccccc3)s2)c1	0%	-19%	-9%	-23%	nt
O=C(Nc1ccc(Cl)cc1)N[C@@H]1c2c(ccc3ccccc23)OC[C@@H]1CO	32µM*	-16%	9%	?	3
COc1cc(Br)c(Br)c(Br)c1N	?	-2%	?	?	-8
CCOc1ccc(NC(=O)c2c(NCc3ccc(C)o3)sc3c2CCCCC3)cc1	?	7%	22µM*	-23%	nt
COc1cc(-c2coc3cc(OC)c(OC)c(OC)c3c2=O)cc(OC)c1OC	1%	nt	-5%	-2%	0
Cc1cc(Cl)ccc1OCCCC(=O)N/N=C/c1cccc([N+](=O)[O-])c1	3%	-7%	0%	-2%	-36*
CCNc1ccc(N=Nc2c(C)n(C)n(-c3ccccc3)c2=O)cc1	3%	-7%	16µM*	-11%	-3
O=c1oc2ccc3ccccc3c2cc1-c1nnc(Nc2ccccc2F)s1	-18%	-19%	?	-27%	nt
CCOc1ccc(C(=O)c2cn(CC(=O)Nc3ccc(F)cc3)c3cc4c(cc3c2=O)OCCO4)cc1	?	-26%	0%	-24%	nt
O=[N+]([O-])c1cc(/C=N/N/C(=N/c2ccccn2)c2ccccn2)ccc1O	-11%	?	?	-13%	-3
COC(=O)c1cc(NC(=O)Cc2ccccc2[N+](=O)[O-])cc(C(=O)OC)c1	-5%	-19%	-5%	-16%	2
CC(C(=O)Nc1cccc([N+](=O)[O-])c1)N1C(=O)NC2(CCCC2)C1=O (stereo not drawn)	nt	-10%	nt	nt	4
O=C(CSc1nccn1-c1ncc(C(F)(F)F)cc1Cl)c1ccc(Cl)cc1	?	-20%	18µM*	-15%	5
COC(=O)C1=C(C)N(Cc2ccc(C)cc2)C(=O)/C1=C\c1cc(OC)c(OC)c(OC)c1	-8%	-25%	?	-16%	-1
CCOc1cnn(-c2cc(Oc3ccc(C)cc3)ncn2)c(=O)c1Cl	1%	-12%	-18%	-16%	4
Cc1cccc(N2CCN(C(=O)c3cccc(N4CCCC4=O)c3)C(C)C2)c1 (stereo not drawn)	nt	-2%	nt	nt	nt
COc1cccc(NC2=C(NCCO)C(=O)c3ccccc3C2=O)c1	nt	?	nt	nt	-30*
CC(C)S(=O)(=O)c1csc(C(=O)Nc2ccc(F)cc2)c1N	7%	-14%	2%	-8%	-4
CCOC(=O)C1=C(CSc2nc(-c3ccncc3)ccc2C#N)OC(N)=C(C#N)C1c1cccnc1 (stereo not drawn)	4%	-16%	1%	4%	2
COc1ccc(NC(=O)N2c3ccc(OC)cc3C(C)=CC2(C)C)cc1	?	-14%	32µM*	?	-36*
Cn1c2nc(=O)n(-c3ccccc3)c(=O)c-2nc2c1CCCC2	nt	14µM*	nt	nt	nt
Cc1cc(N2CCN(C)CC2)nc2ccc(NC(=O)Nc3ccc(Cl)cc3)cc12	-13%	-25%	13µM*	10µM*[quencher]	nt
Cc1cccc(OCCn2cc(/C=N/NC(=O)c3ccncc3)c3ccccc32)c1	2%	-26%	?	16µM*[quencher]	6
COC(=O)c1ccc(Cn2c(SCc3cccc(C)c3)nc3ccncc32)cc1	-1%	-3%	?	-21%	nt
COc1ccc(C(=O)c2sc3nc(-c4ccccc4)ccc3c2N)cc1	-18%	?	?	10µM*[quencher]	-3
Nc1ccc(C(=O)NCC(=O)O)cc1	?	12%	32µM*	?	-13

Source: PubChem (National Center for Advancing Translational Sciences (NCATS))
